# Measured values as given in paper PMC10156912.
# Experiments:
# PHD finger protein 12 = PHD finger protein 12 (UniProt Q96QT6); assay: other; cross-linking mass spectrometry; other
# Histone deacetylase 2 = Histone deacetylase 2 (UniProt Q92769); assay: cross-link between two proteins; cross-linking mass spectrometry
# Histone deacetylase 2, sequence (Q92769 whole entry): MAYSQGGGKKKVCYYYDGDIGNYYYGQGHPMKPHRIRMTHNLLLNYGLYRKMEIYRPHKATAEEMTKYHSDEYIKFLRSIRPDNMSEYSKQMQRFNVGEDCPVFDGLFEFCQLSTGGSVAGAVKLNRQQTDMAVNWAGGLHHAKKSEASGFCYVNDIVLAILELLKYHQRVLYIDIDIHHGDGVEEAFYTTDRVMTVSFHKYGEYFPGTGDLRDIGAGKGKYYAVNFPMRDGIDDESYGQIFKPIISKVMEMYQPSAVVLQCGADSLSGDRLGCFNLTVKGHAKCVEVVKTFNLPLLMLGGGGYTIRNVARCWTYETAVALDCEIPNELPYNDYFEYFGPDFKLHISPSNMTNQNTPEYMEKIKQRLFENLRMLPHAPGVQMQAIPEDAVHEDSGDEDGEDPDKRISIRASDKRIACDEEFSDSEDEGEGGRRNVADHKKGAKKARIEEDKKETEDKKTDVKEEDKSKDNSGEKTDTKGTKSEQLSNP
# PHD finger protein 12, sequence (Q96QT6 whole entry): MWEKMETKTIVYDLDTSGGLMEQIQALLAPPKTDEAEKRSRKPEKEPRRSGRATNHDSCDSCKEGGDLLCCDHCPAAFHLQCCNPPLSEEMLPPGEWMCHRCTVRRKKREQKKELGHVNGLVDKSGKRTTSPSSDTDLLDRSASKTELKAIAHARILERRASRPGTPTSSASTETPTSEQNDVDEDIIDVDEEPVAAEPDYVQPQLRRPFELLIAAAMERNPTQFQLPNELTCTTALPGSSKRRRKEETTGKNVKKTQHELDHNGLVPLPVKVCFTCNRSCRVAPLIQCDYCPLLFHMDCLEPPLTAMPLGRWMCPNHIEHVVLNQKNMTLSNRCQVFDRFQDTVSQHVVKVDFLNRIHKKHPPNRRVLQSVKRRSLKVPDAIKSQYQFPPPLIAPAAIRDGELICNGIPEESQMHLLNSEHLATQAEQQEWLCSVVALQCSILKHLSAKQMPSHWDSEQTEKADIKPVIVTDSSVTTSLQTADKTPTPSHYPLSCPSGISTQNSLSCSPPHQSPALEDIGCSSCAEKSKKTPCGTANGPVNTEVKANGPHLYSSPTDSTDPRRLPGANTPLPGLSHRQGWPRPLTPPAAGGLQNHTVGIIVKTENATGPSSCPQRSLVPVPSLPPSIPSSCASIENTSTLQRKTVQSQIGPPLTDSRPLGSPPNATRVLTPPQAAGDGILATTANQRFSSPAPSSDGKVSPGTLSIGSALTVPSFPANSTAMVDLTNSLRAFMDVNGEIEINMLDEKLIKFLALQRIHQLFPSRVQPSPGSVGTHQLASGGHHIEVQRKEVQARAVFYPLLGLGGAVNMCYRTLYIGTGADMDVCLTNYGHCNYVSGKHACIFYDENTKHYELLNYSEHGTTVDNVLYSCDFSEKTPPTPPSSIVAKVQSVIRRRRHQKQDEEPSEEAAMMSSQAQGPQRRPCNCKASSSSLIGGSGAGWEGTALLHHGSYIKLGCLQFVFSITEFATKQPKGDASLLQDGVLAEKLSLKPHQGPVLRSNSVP
substance,measurement,setting,value
"Paired amphipathic helix protein Sin3b, O75182",listed as a hit,PHD finger protein 12,yes
same,listed as a hit,Histone deacetylase 2,yes
